According to PubChem BioAssay AID463173 (ICCB-Longwood Screening Facility, Harvard Medical School, 2010):
The whole screen tested about 52,000 compounds, of which about 4,300 (8.3%) were called active. The list comes from a sample in which actives are over-represented; it also holds similar structures and randomly drawn compounds. Unmarked numbers belong to inactive results. No stated cut-off is given here; in the data, active means survival mostly below about 52% (no sharp cut-off); inactive means mostly above about 56%.

What follows are molecules tested on DeltatarO mutant (assay: growth inhibition of S. aureus wild type versus tarO mutant, primary screen, teichoic acid synthesis inhibitors, RN4220, OD600 (AID 463173)). Conditions: OD600, 18 h, hits give low values, screened at 18.75 µg/mL (by protocol).
Molecule `COc1ccc(N2CCN(CCCNC(=O)C3COc4ccccc4C3)CC2)cc1` (stereo unspecified) has a survival of 131%.
`CCOC(=O)c1c(NC(=O)CSc2nc(-c3ccc(OC)cc3)cc(C(F)(F)F)n2)sc(C)c1C` showed a survival of 68%.
`COc1ccccc1N1CCN(C(=O)Cn2cnc3onc(-c4ccc(F)cc4)c3c2=O)CC1` was tested, and the survival was 84%.
With `COC(=O)c1cc2occc2n1Cc1ccc(F)cc1Cl` the survival was 30% (active).
In the case of `CCc1nc2ccccc2n1CCCCOc1ccc(C)cc1`, the survival is reported as 1% (active).
`O=C(COc1ccccc1)Nc1nnc2n1CCS2` was tested, and the survival was 86%.
For `CCCCC(CC)CNC(=O)CCCc1nnc2n(CCC)c(=O)c3sccc3n12` (stereo unspecified), the survival was 75%.
For `CC(C)C(=O)N1CCC(CN=CC2=C(O)CC(C)(C)CC2=O)CC1`, the survival was 52% (active).
For `COc1ccc(C)cc1NC(=O)C(=O)NCCc1csc2nc(-c3ccccc3F)nn12`, the survival was 72%.
Molecule `COCc1cc(C)nc2c1C(=O)NC(c1ccc(NC(C)=O)cc1)N2Cc1ccccc1` (stereo unspecified) has a survival of 74%.
`COc1ccc(C)cc1NC(=O)NC(C)c1c(-n2cccc2)sc(C)c1C` (stereo unspecified) gave a survival of 44%.
In the case of `CCc1c(-c2ccccc2)nc2ccccc2c1C(=O)NCCc1ccccc1`, the survival is reported as 70%.
In the case of `O=C(CNS(=O)(=O)c1ccc(Br)s1)N1CCN(c2ccc(F)cc2)CC1`, the survival is reported as 27% (active).
In the case of `COc1cccc(-n2c(-c3ccco3)nc3c(cnn3-c3ccc(C)cc3)c2=O)c1`, the survival is reported as 52% (active).
`CCOc1ccc(CCNC(=O)CCN2N=C(c3ccc(OC)cc3)CCC2=O)cc1OCC` showed a survival of 81%.
For `CCN(CC)c1ccc(NC(=O)c2ccccc2F)cc1`, the survival was 63% (active).
With `CCOc1ccc(NS(=O)(=O)c2ccc3[nH]cc(C(=O)N(C)Cc4ccccc4)c(=O)c3c2)cc1` the survival was 6% (active).
In the case of `Cn1nc(C(=O)N2CCN(c3ccc(F)cc3)CC2)c2c1-c1ccccc1SC2`, the survival is reported as 77%.
For `O=C(NCCc1nc2ccccc2n1Cc1ccc(Cl)cc1Cl)c1ccco1`, the survival was 49% (active).
With `COc1ccc(N2CCN(C(=O)c3cc4c(=O)oc5ccc(C)cc5c4s3)CC2)cc1` the survival was 111%.
With `CCCC(=O)Nc1ccc(-c2nc3ncccc3o2)cc1C` the survival was 69%.
Work on `CCOC(=O)/C(C#N)=C\C1=C(N2CCCC2)CC(C)(C)OC1` yielded a survival of 91%.
Work on `Cc1[nH]c2ccc(F)cc2c1CCNC(=O)c1cc2cc(Cl)ccc2oc1=O` yielded a survival of 52%.
`Cc1ccc(NC(=O)CN2C(=O)COc3ccc(S(=O)(=O)N4CCOCC4)cc32)cc1N(C)C` was tested, and the survival was 99%.
`Cn1c(=O)c2c(nc(Oc3ccc(C#N)cc3)n2Cc2ccc(Cl)cc2Cl)n(C)c1=O` showed a survival of 106%.
`COc1ccc(/C=C/C(=O)Nc2nc3n(n2)C(c2ccccc2)C=C(c2ccccc2)N3)cc1` (stereo unspecified) showed a survival of 70%.
In the case of `Cc1ccccc1OCC(=O)Nc1nnc(SCc2cc(=O)n3cc(Cl)ccc3n2)s1`, the survival is reported as 84%.
In the case of `COc1ccc(NCc2nc3ccccc3n2CCOc2ccccc2C)cc1`, the survival is reported as 32% (active).
For `Cc1ccc(OCC(=O)Nc2nnc(SCc3cc(=O)n4cc(C)ccc4n3)s2)cc1`, the survival was 6% (active).
For `CCCN(C(=O)Nc1cn(CC(C)C)c(=O)c2ccccc12)c1ccc(F)cc1`, the survival was 82%.
`Cc1cc(C)c(NC(=O)CCn2c(=O)c3cccn3c3ccccc32)c(C)c1` gave a survival of 49%.
Work on `CCOC(=O)c1cccc(NC(=O)NCc2cccn2Cc2ccccc2)c1` yielded a survival of 119%.
`CC(C)c1ccccc1NC(=O)CN1C(=O)c2cccc3cccc1c23` was tested, and the survival was 40% (active).
With `CC1CCN(c2nc3ccc(C(=O)NC(C)C)cc3s2)CC1` the survival was 74%.
Work on `CCCNC(=O)CN1C(=O)COc2ccc(S(=O)(=O)N3CCCC3)cc21` yielded a survival of 86%.
`COc1cc(NC(=O)CSc2nc(C)c(C(=O)Nc3ccccc3)c(-c3ccc(OC)c(OC)c3)c2C#N)c(OC)cc1Cl` was tested, and the survival was 61%.
For `CCC1(C)Cc2c(sc3nc(SC)n(-c4ccc(C)cc4)c(=O)c23)CO1` (stereo unspecified), the survival was 33% (active).
Work on `COc1ccc(CNC(=O)CCS(=O)(=O)c2cc3c4c(c2)CCN4C(=O)CC3)cc1OC` yielded a survival of 66%.
`COc1ccc(CNS(=O)(=O)c2cc(Br)cc3c2N(C(C)=O)C(C)C3)cc1` (stereo unspecified) showed a survival of 131%.
`COC(=O)c1ccc(NC(=O)CCOc2ccccc2)cc1` gave a survival of 69%.
With `CCCSc1ncnc2c1c(-c1ccccc1)cn2-c1ccccc1OC` the survival was 2% (active).
`COc1ccccc1N(CC(=O)N1CCC(C)CC1)S(=O)(=O)c1ccc(C)cc1` showed a survival of 134%.
For `COc1ccc(-c2noc(CN(C(=O)c3cc(OC)c(OC)cc3OC)C(C)C)n2)cc1`, the survival was 74%.
`CCOC(=O)c1ccc(NC(=O)Cn2c(=O)cc(C)c3c(C)nn(-c4ccc(CC)cc4)c32)cc1` gave a survival of 71%.
`Cc1ccccc1Cn1c(=O)n(CCc2ccccc2)c(=O)c2ccccc21` gave a survival of 64%.
In the case of `Cc1ccc(-c2noc(-c3ccccc3NC(=O)C3CC(=O)N(c4cccc(C)c4)C3)n2)cc1` (stereo unspecified), the survival is reported as 66%.
Work on `CCc1ccc(N=C2NC(=O)CC(C(=O)Nc3ccc(OC)cc3)S2)cc1` (stereo unspecified) yielded a survival of 87%.
Work on `CCOc1cc(C(=O)N2CCn3c4c(c5cc(C)ccc53)CCCC42)cc(OCC)c1OCC` (stereo unspecified) yielded a survival of 56%.
`CCN(CC)Cn1nc(-c2ccccc2Cl)oc1=S` gave a survival of 77%.
Molecule `CC(C)c1ccccc1NC(=O)C(Cc1c[nH]c2ccccc12)NC(=O)OC(C)(C)C` (stereo unspecified) has a survival of 162%.
`CCc1cccc(C)c1NC(=O)C1CCN(c2nn3c(=O)cc(C)nc3s2)CC1` gave a survival of 119%.
Molecule `CCc1ccc(CNC(=O)CN2C(=O)C3CCCCN3c3ccc(C(=O)N4CCCC4)cc32)cc1` (stereo unspecified) has a survival of 75%.
`CCc1nnc(SCc2c(F)cccc2Cl)c2cc3sccc3n12` showed a survival of 94%.
Molecule `CC(C)CCNC(=O)c1cc(-c2ccc(Br)s2)nc2ccccc12` has a survival of 81%.
For `CN(C)c1ccc(/C=C/c2nc(-c3ccccc3O)n(-c3ccccc3)n2)cc1`, the survival was 42% (active).
With `Cc1ccc(CC(=O)N(Cc2nc(-c3ccc(C)cc3)no2)C(C)C)cc1` the survival was -4% (active).
In the case of `NC(CC(=O)OC1CCCCC1)C(=O)OC1CCCCC1` (stereo unspecified), the survival is reported as 89%.
`CCS(=O)(=O)Nc1cc(-c2cn3ccc(C)cc3n2)ccc1C` gave a survival of 60%.
Work on `O=C(Cn1cc(SCc2ccccc2Cl)c2ccccc21)N1CCCCCC1` yielded a survival of 74%.
`N#Cc1ccccc1NC(=O)C(=O)NCCc1csc(-c2ccc(C(F)(F)F)cc2)n1` showed a survival of 85%.
`CC(=O)N1c2ccccc2C(=O)C1N1CCN(c2cccc(C)c2C)CC1` (stereo unspecified) was tested, and the survival was 80%.
`Nc1cccc(-c2cn3ccccc3n2)c1` gave a survival of 96%.
With `Cc1cccc(NC(=O)c2c(NC(=O)c3ccccc3)sc3c2CCC3)c1` the survival was 72%.
`CCOC(=O)c1c(NC(=O)CSc2cn(CCNC(=O)c3ccccc3OC)c3ccccc23)sc2c1CCC2` gave a survival of 141%.
`Cc1cccc(C(=O)OCc2cc(=O)n3nc(C4CCCCC4)sc3n2)c1` showed a survival of 78%.
In the case of `CCOC(=O)c1cnc2ccccc2c1NCCCO`, the survival is reported as 104%.
`CCc1ccccc1NC(=O)C(C)n1nc(-c2ccc(C)c(C)c2)ccc1=O` (stereo unspecified) was tested, and the survival was 54%.
`Cc1ccc2onc(CNC(=O)N3CCN(c4cccc(C)c4C)CC3)c2c1` gave a survival of 48%.
In the case of `O=C(CN1C(=O)c2cccc3cccc1c23)Nc1ccccc1Br`, the survival is reported as 63%.
Molecule `O=C(Nc1ccc(O)c(-c2nc3ccccc3o2)c1)c1cccs1` has a survival of 75%.
Molecule `CCS(=O)(=O)CCSc1nc(-c2ccc(Br)cc2)cc(-c2ccccc2)c1C#N` has a survival of 85%.
`CCC1CN(C(=O)NCc2ccccc2)c2cc(Cl)ccc2O1` (stereo unspecified) was tested, and the survival was 46% (active).
Molecule `CCCCNC(=O)CSc1nc(-c2ccc(OC)cc2)cc(C(F)(F)F)n1` has a survival of 66%.
`Cc1ccc(NC(=O)Nc2nnc(N(C)C3CCCCC3)s2)c(Cl)c1` was tested, and the survival was 104%.
With `CC(=O)Nc1ccc(Nc2ncnc3c2c(-c2ccccc2)cn3-c2ccc(C)c(Cl)c2)cc1` the survival was 68%.
For `Cc1ccccc1NCc1cccn1-c1nnc(N2CCOCC2)s1`, the survival was 112%.
Molecule `CCS(=O)(=O)c1cccc(C(=O)N2CCN(c3nc4c(C)ccc(Cl)c4s3)CC2)c1` has a survival of 78%.
For `Cc1ccc(OC(C)C(=O)Nc2nonc2-c2ccc(Br)cc2)cc1C` (stereo unspecified), the survival was 66%.
`C#CCN1CCOCC1` was tested, and the survival was 99%.
`Cc1ccc(Cl)cc1-n1c(=O)cc(N2CCN(c3ccccc3)CC2)[nH]c1=O` gave a survival of 92%.
Work on `COc1ccc(CCNc2nc3cc(OC)c(OC)cc3c3nc(-c4cccnc4)nn23)cc1OC` yielded a survival of 117%.
`O=C(O)CCn1cnc2sc3c(c2c1=O)CCCC3` was tested, and the survival was 105%.
With `CCc1nc2cccnc2n1-c1ccc(CC(=O)Nc2cccc(C)c2C)cc1` the survival was 81%.
Molecule `O=c1c2cnn(-c3ccc(Cl)cc3)c2ncn1Cc1ccc(Cl)cc1Cl` has a survival of 102%.
`Nc1cccc(C(=O)NC23CC4CC(CC(C4)C2)C3)c1` was tested, and the survival was 95%.
`O=C(CSc1nc2ccccc2nc1Cc1ccccc1F)Nc1cccc(C(F)(F)F)c1` was tested, and the survival was 35% (active).
Molecule `Cc1ccc(-n2nc(C)c3c(C(=O)NCc4ccc(F)cc4)cc(C)nc32)cc1` has a survival of 83%.
For `CCc1nn(C(C)C(=O)N2CCN(c3ccccc3)CC2)c(=O)c2cc3occc3n12` (stereo unspecified), the survival was 82%.
Work on `Cc1ccc(C)c(N2CCN(C(=O)C3CCCN(S(=O)(=O)c4cccc5nonc45)C3)CC2)c1` (stereo unspecified) yielded a survival of 76%.
Molecule `Cc1cccc(CN2C(=O)c3ccccc3S(=O)(=O)c3ccc(C(=O)N4CCN(c5cc(C)ccc5C)CC4)cc32)c1` has a survival of 74%.
Work on `CC(C)(C)n1cnc2cc(NS(=O)(=O)c3ccccc3)ccc21` yielded a survival of 86%.
For `CCC(=O)Nc1nnc(S(=O)(=O)N(C)Cc2ccccc2)s1`, the survival was 87%.
With `Cc1ccccc1-c1nnc(SCC(=O)N2CCCCC2)o1` the survival was 64%.
`Cc1ccc(NC(=O)Cn2c(=O)c(C(F)(F)F)nc3ccccc32)cc1C` showed a survival of 60%.
For `Cc1nc2ccn(Cc3cccnc3)c(=O)c2cc1C(=O)NCc1ccc(Cl)cc1`, the survival was 69%.
In the case of `O=C(CSc1n[nH]c(-c2ccccc2Cl)n1)NCc1ccc(F)cc1`, the survival is reported as -4% (active).
